HepG2 viability – HepG2 cytotoxicity, counter-screen for TGF-b inhibitors. HepG2 CAGA-GFP viability, ATP luminescence, 18 h. Potency, µM (highest dose often 46.1 µM), inactives show top-dose activity change, negative = cytotoxicity, most hits filed as cytotoxic. hit rate 0.76% among 410,000. AID 588856; also: potency is read from the fitted curve at half-maximal effect
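CellTiter-Glo luminescence gave cytotoxicity after 18 hours at 37 degrees C. The cells were HepG2 CAGA-GFP in 1% FBS DMEM, stimulated with 500 pg/mL TGF-beta after compound addition. %Activity was normalised to no-cell wells (complete cell-killing) and DMSO (no toxicity), and curves were fitted and classified.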
ASM inhibitor – blocks human secretory acid sphingomyelinase | P17405 | hit rate 0.006% among 340,000 | Potency, µM (series often up to 57.5 µM), for the others: at the highest dose activity change, negative = inhibition, actives largely listed as inhibitors | placental ASM, HMU-PC fluorogenic substrate, 60 min; also: potency is read from the fitted curve at half-maximal effect
Target sequence (P17405 47-631 limits assumed): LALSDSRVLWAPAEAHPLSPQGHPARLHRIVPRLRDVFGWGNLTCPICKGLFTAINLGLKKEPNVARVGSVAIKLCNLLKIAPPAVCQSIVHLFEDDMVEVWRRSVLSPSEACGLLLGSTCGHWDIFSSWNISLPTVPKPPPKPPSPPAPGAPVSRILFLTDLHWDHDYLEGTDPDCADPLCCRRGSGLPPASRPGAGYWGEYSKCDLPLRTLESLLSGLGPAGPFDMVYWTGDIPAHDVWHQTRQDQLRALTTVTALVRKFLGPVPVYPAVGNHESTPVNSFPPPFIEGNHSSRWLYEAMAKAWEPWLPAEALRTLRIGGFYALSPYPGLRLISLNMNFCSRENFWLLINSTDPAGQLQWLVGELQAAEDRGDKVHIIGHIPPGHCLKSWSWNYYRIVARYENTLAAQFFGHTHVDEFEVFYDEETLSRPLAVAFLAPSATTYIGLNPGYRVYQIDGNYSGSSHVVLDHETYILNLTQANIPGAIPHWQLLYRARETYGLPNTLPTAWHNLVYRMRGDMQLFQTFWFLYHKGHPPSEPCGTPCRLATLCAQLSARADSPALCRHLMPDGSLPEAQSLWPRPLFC
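Steps: dispense placental human ASM, pin compound, wait 10 min at room temperature, add HMU-PC0 substrate at 9 uM final, incubate 60 min at 37 °C, add stop solution raising pH to 10, read fluorescence.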
TDP1 cell CPT – growth inhibition of DT40 Tdp1-/-;hTDP1 cells with camptothecin (screen for TDP1 inhibitors) | chicken DT40 Tdp1-/-;hTDP1 cells + 20 nM CPT, ATP luminescence, 48 h | Potency, µM (doses to about 46.2 µM), inactives show at the top dose activity change, negative = growth inhibition, hits mostly inhibitors | hit rate 12% among 420,000 | AID 686979; also: potency is read from the fitted curve at half-maximal effect; % is scaled to controls: 0 for no effect and ±100 for the full control effect; nearly all actives have a fitted effect of over 55% in size
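Chicken DT40 Tdp1-/- cells complemented with human TDP1, 400 cells/well, exposed to compounds plus 20 nM camptothecin for at least 48 h at 37 C; viability read as ATP content by CellTiter-Glo luminescence.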
TGFb inhibitor – TGF-b pathway inhibition | Potency, µM (top dose mostly 46.1 µM), for inactives: at the highest dose activity, negative = inhibition, usual class: inhibitors | AID 588855 | HepG2 CAGA-GFP TGF-b/SMAD3 reporter, GFP fluorescence, 18 h; TGF-beta stimulated, 500 pg/mL final | hit rate 1.2% among 410,000; also: potency is read from the fitted curve at half-maximal effect; % is scaled to controls: 0 for no effect and ±100 for the full control effect; nearly all actives have a fitted effect of over 65% in size
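HEPG2 CAGA-GFP cells (1000/well, DMEM with 1% FBS) were pre-incubated 2 h at 37 degrees C, given compound by pin tool, then stimulated with TGF-beta at 500 pg/mL final for 18 h before per-cell GFP fluorescence imaging.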
IL-1B inflam inh – inflammasome signaling inhibition, IL-1 beta readout. THP-1 LPS/ATP IL-1B secretion, AlphaLISA, 16 h; stronger effect = lower value. activity change, % at 57.5 µM. hit rate 4.7% among 360,000; in the data active = activity change below about -50%; inconclusive = mostly about -30% to -49%; also: % is scaled to controls: 0 for no effect and ±100 for the full control effect
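Secreted IL-1B measured by AlphaLISA bead assay after 16 h compound exposure of THP-1 cells; compounds (final up to 57.5 uM) added 1 h before LPS (250 ng/mL) and ATP (1.25 mM) stimulation; lower signal means less secretion.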
DT40 TDP1 no CPT – qHTS for Inhibitors of human tyrosyl-DNA phosphodiesterase 1 (TDP1): qHTS in cells in absence of CPT; DT40 Tdp1-/- hTDP1 cells, no CPT, ATP luminescence, 48 h; Potency, µM (highest dose often 46.2 µM), inactives show at the highest dose activity change, negative = growth inhibition, usual class: inhibitors; hit rate 15% among 420,000; AID 686978, 2013; also: potency is read from the fitted curve at half-maximal effect; % is scaled to controls: 0 for no effect and ±100 for the full control effect; nearly all actives have a fitted effect of over 55% in size
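Compound effects on proliferation are scored in DT40 Tdp1-/-;hTDP1 cells in the absence of CPT. ATP levels (CellTiter-Glo luminescence) are recorded after a ≥48 hr, 37 °C incubation.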
* = called active by the depositor; i = inactive; ? = inconclusive; nt = not tested or not shown; [ ] = another dose, or the depositor's remark. Compounds with a hit are over-represented: about 19% of the library has one in this group of screens. Unless noted, calls follow the shape of the dose curve; as a rule, active = well fitted curve in the direction sought with a large enough effect; inconclusive = small, poorly fitted or top-dose-only effect, or another doubt; inactive = no such curve, though single readings can be large; an effect the other way counts as inactive or inconclusive.

SMILES | HepG2 viability | ASM inhibitor | TDP1 cell CPT | TGFb inhibitor | IL-1B inflam inh | DT40 TDP1 no CPT
Cc1ccc(Nc2nnc(-c3ccc(C)c(S(=O)(=O)N4CCN(C)CC4)c3)c3ccccc23)c(C)c1 | 3.3% | nt | 7.31µM* | -1.5% | nt | 6.51µM*
COc1ccccc1N1CCN(c2ccnc3cc(Cl)ccc23)CC1 | 8.3% | -1.0% | 2.59µM* | -1.9% | 40.3 | 4.61µM*
CC(C)(C)C(=O)Nc1ccc(C(=O)OC2CCCCC2)cc1 | -30.4% | 0.0% | 25.9µM* | 0.4% | -29.8 | 20.6µM*
c1csc(CCCN2CCCCC2)c1 | 1.9% | 9.9% | -1.9% | -3.6% | -8.0 | 1.3%
Cc1ccc(CN2CCN(Cc3cccc(-n4cccn4)c3)CC2CCO)cc1 (centres undefined) | -22.9% | -2.0% | 11.6µM* | 0.4% | -1.3 | ?
CCCCC(Sc1nc(C)c(Cc2ccccc2)c(=O)[nH]1)C(=O)O (centres undefined) | 8.5% | 2.4% | -4.1% | 3.7% | -5.8 | -11.7%
O=C(O)CNC(=O)c1ccc(Oc2c(F)c(F)c(Oc3ccc(C(=O)NCC(=O)O)cc3)c(F)c2F)cc1 | -10.5% | 20.5% | -9.0% | 1.7% | -12.3 | -7.5%
COc1ccccc1Cn1c(C2CC(=O)N(c3ccccc3OC)C2)nc2ccccc21 (centres undefined) | -23.4% | nt | ? | 12.6µM* | nt | ?
COc1cccc(-c2nc(S(=O)(=O)c3ccccc3)c(NCc3ccccc3)o2)c1 | -6.2% | nt | ? | -3.3% | nt | ?
COc1ccc(-c2oc3c(c2C#CC2(O)CCCCC2)C(OC(C)=O)CCC3)cc1 (centres undefined) | nt | nt | ? | nt | 0.0 | ?
CCOC(=O)CCCCCC(=O)Nc1ccc2c(c1)CC(=O)N([C@H](C)CO)C[C@@H](C)[C@H](CN(C)Cc1ccc3c(c1)OCO3)O2 | -3.3% | -5.6% | ? | -9.4% | 7.3 | ?
C=CCc1ccc(OCCCCN2CC(C)CC(C)C2)c(OC)c1 (centres undefined) | -23.5% | 10.3% | 16.4µM* | -5.2% | -17.1 | 20.6µM*
O=C(NCC1CCCO1)c1cccc2c1C(=O)c1ccc(N3CCC(Cc4ccccc4)CC3)cc1S2(=O)=O (centres undefined) | 1.6% | -14.7% | ? | ? | 43.0 | 20.6µM*
Cc1ccc(NC(=O)c2ccc3oc(=O)c(S(=O)(=O)c4ccccc4)cc3c2)cc1C | -94.5% | nt | -14.4% | -4.0% | nt | -11.9%
O=C(Nc1ccccc1-c1cn2c(CN3CCNCC3)csc2n1)c1cnc2ccccc2n1 | -105.3% | nt | 3.55µM* | ? | nt | 5.62µM*
CC(C)N(C(=O)[C@H]1CC(CC(=O)NCCN2CCOCC2)C(=O)N2CCc3c([nH]c4ccccc34)[C@]12C)C(C)C (some centres undefined) | -5.4% | 4.1% | 0.7% | -18.0% | -19.9 | -25.7%
CNc1ccccc1C(C)(C)c1cc(-c2cc(C)cc(C)c2)no1 | -11.1% | -1.5% | ? | 0.0% | -8.8 | ?
CCN(CC)S(=O)(=O)c1ccc2oc(C(=O)NCCCN3CCOCC3)c(C)c2c1 | 10.4% | 3.1% | 1.3% | -4.6% | -22.4 | -4.5%
CCn1c(SCC(=O)Nc2ccc(OC)cc2)nc2nc3c(cc2c1=O)CCCC3 | 30.1% | -10.2% | ? | -17.5% | -82.5* | 23.1µM*
COc1ccc2c(c1)CC(C(=O)Nc1cc(OC)c(OC)c(OC)c1)CO2 (centres undefined) | 3.9% | nt | ? | -7.1% | nt | ?
C[C@@H]1CN([C@H](C)CO)C(=O)CCCn2cc(nn2)CO[C@H]1CN(C)C(=O)Nc1ccc(C(C)(C)C)cc1 | -17.9% | nt | -21.9% | 6.1% | 2.3 | -5.8%
Cc1ccccc1N1CCN(S(=O)(=O)c2nnc(NC(=O)c3ccc(C(C)C)cc3)s2)CC1 | -19.9% | nt | ? | -7.9% | nt | ?
Nc1ncc(C(=O)O)c(-c2ccccc2)n1 | 7.1% | 2.8% | -6.0% | -4.5% | -4.3 | -8.5%
COc1ccc(-c2csc(C(C)(O)c3cccnc3)n2)cc1 (centres undefined) | -9.3% | nt | 16.4µM* | 1.4% | -65.4* | 20.6µM*
COc1ccc(C=CC(=O)c2ccc(OC)c(OC)c2)cc1O | -26.0% | nt | 14.6µM* | ? | -64.9* | 18.4µM*
SMILES | HepG2 viability | ASM inhibitor | TDP1 cell CPT | TGFb inhibitor | IL-1B inflam inh | DT40 TDP1 no CPT
C/C=C1\COC(C(=O)NCc2cccc(OC)c2OC)(C(F)(F)F)C=C1C=C1CCCCC1 (centres undefined) | -18.3% | -5.5% | 14.6µM* | ? | ? | 16.4µM*
COCc1cc(C)nc2sc3c(c12)NC(c1ccccc1C(=O)O)N(c1ccc(OC)cc1)C3=O (centres undefined) | -22.9% | nt | ? | -15.6% | nt | -29.1%
O=C(COC(=O)c1c(Cl)ccc(Cl)c1Cl)NC1CCS(=O)(=O)C1 (centres undefined) | -3.0% | 0.8% | 2.2% | -7.7% | -1.2 | -3.6%
CC(C)(C)NC(=O)CN(C(=O)C1CSC(=O)C1)c1ccccc1F (centres undefined) | -13.8% | 5.7% | -4.1% | -11.0% | 24.8 | -5.8%
COc1cc2sc3cc(NCCCN4CCOCC4)ccc3c(=O)c2cc1OC | -16.4% | i | ? | -12.9% | -75.5* | ?
OC[C@@H]1CN(Cc2ccc(F)cc2)C[C@H](n2cnc3c(N4CCN(c5ccccc5)CC4)ncnc32)O1 | -27.0% | nt | 18.4µM* | ? | -0.8 | 10.3µM*
CCC(=O)NC(c1cccs1)c1cc(Cl)c2cccnc2c1O (centres undefined) | 16.6% | -0.4% | 4.61µM* | ? | 65.8 | 3.26µM*
COc1ccc(NC(=O)c2c([N+](=O)[O-])c(C(C)(C)C)nn2C)cc1 | -17.8% | -3.2% | ? | 3.4% | -54.4* | ?
Cc1ccc(CN2CCC(Oc3cccc(C(=O)N(C)CCN(C)C)c3)CC2)cc1C | -17.7% | 2.2% | ? | -3.0% | -65.0* | ?
O=C(C1CCN(S(=O)(=O)c2ccc(Cl)c(C(F)(F)F)c2)CC1)N1CCC1 | -21.8% | -0.6% | ? | -20.3% | 3.3 | ?
COc1cccc(/C=N/Nc2ncnc3scc(-c4ccccc4)c23)c1OC | -61.1% | ? | ? | ? | -66.8* | 18.4µM*
O=C(O)c1ccc(Cl)c(S(=O)(=O)Nc2ccccc2N2CCOCC2)c1 | -10.7% | 1.4% | 1.8% | 0.8% | 6.5 | 0.1%
Cc1cc(C)c2[nH]c(=O)c(C(c3nnnn3Cc3ccc4c(c3)OCO4)N3CCC(C)CC3)cc2c1 (centres undefined) | -3.9% | -0.1% | ? | 2.3% | -22.4 | 16.4µM*

Screening results (PubChem BioAssay)
